# Assay results from the supplement of paper PMC4466140.
# Tests used:
# Test in all cases: SPOT peptide array binding signal intensity (averaged, normalized) (arbitrary units (background-subtracted, floor 0; scale differs between SH3 domains)); higher = stronger binding of the SH3 domain to the peptide
# CaNbp2 = target: CaNbp2
# How it was run: (§1)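 Four yeast species supplied the SH3 domains, which were expressed as GST fusions in E. coli BL21(DE3) and purified on glutathione Sepharose. Incubation with cellulose membranes carrying synthetic 15-mer peptides, cysteines exchanged for serines, ran overnight at 4°C at 10 μg/ml in TBS-based blocking buffer. Binding signal is reported as normalized, background-subtracted spot intensity averaged over replicates, in arbitrary units not shared between domains.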
# CaRvs167 = target: CaRvs167
# How it was run: as §1
# CaRvs167-3 = target: CaRvs167-3
# How it was run: as §1
# CaSho1 = target: CaSho1
# How it was run: as §1
# CaSla1-D1-D2 = target: CaSla1-D1-D2
# How it was run: as §1
# CaSla1-D3 = target: CaSla1-D3
# How it was run: as §1
# ScAbp1 = target: ScAbp1
# How it was run: as §1
# ScBbc1 = target: ScBbc1
# How it was run: as §1
# ScBem1-D1 = target: ScBem1-D1
# How it was run: as §1
# ScBzz1-D1 = target: ScBzz1-D1
# How it was run: as §1
# ScBzz1-D2 = target: ScBzz1-D2
# How it was run: as §1
# ScCyk3 = target: ScCyk3
# How it was run: as §1
# ScFus1 = target: ScFus1
# How it was run: as §1
# ScHof1 = target: ScHof1
# How it was run: as §1
# ScHse1 = target: ScHse1
# How it was run: as §1
# ScLsb1 = target: ScLsb1
# How it was run: as §1
# ScLsb2 = target: ScLsb2
# How it was run: as §1
# ScLsb3 = target: ScLsb3
# How it was run: as §1
# ScLsb4 = target: ScLsb4
# How it was run: as §1
# ScMyo3 = target: ScMyo3
# How it was run: as §1
# ScMyo5 = target: ScMyo5
# How it was run: as §1
# ScNbp2 = target: ScNbp2
# How it was run: as §1
# ScPex13 = target: ScPex13
# How it was run: as §1
# ScRvs167 = target: ScRvs167
# How it was run: as §1
# ScSho1 = target: ScSho1
# How it was run: as §1
# ScSla1-D1-D2 = target: ScSla1-D1-D2
# How it was run: as §1
# ScSla1-D3 = target: ScSla1-D3
# How it was run: as §1
# SpAbp1-D1 = target: SpAbp1-D1
# How it was run: as §1
# SpBbc1 = target: SpBbc1
# How it was run: as §1
# SpBzz1-D1 = target: SpBzz1-D1
# How it was run: as §1
# SpBzz1-D2 = target: SpBzz1-D2
# How it was run: as §1
# SpCyk3 = target: SpCyk3
# How it was run: as §1
# SpHof1 = target: SpHof1
# How it was run: as §1
# SpHof1-2 = target: SpHof1-2
# How it was run: as §1
# SpHof1-3 = target: SpHof1-3
# How it was run: as §1
# SpHse1 = target: SpHse1
# How it was run: as §1
# SpLsb1 = target: SpLsb1
# How it was run: as §1
# SpLsb4 = target: SpLsb4
# How it was run: as §1
# SpMyo1 = target: SpMyo1
# How it was run: as §1
# SpNbp2 = target: SpNbp2
# How it was run: as §1
# SpPex13 = target: SpPex13
# How it was run: as §1
# SpRvs167 = target: SpRvs167
# How it was run: as §1
# SpSla1-D1-D2 = target: SpSla1-D1-D2
# How it was run: as §1
# SpSla1-D3 = target: SpSla1-D3
# How it was run: as §1
# AgAbp1 = target: AgAbp1
# How it was run: as §1
# AgBbc1 = target: AgBbc1
# How it was run: as §1
# AgBem1-D1 = target: AgBem1-D1
# How it was run: as §1
# AgBzz1-D1 = target: AgBzz1-D1
# How it was run: as §1
# AgBzz1-D2 = target: AgBzz1-D2
# How it was run: as §1
# AgCyk3 = target: AgCyk3
# How it was run: as §1
# AgFus1 = target: AgFus1
# How it was run: as §1
# AgHof1 = target: AgHof1
# How it was run: as §1
# AgHse1 = target: AgHse1
# How it was run: as §1
# AgLsb1 = target: AgLsb1
# How it was run: as §1
# AgLsb4 = target: AgLsb4
# How it was run: as §1
# AgMyo5 = target: AgMyo5
# How it was run: as §1
# AgNbp2 = target: AgNbp2
# How it was run: as §1
# AgRvs167 = target: AgRvs167
# How it was run: as §1
# AgSho1 = target: AgSho1
# How it was run: as §1
# AgSla1-D1-D2 = target: AgSla1-D1-D2
# How it was run: as §1
# AgSla1-D3 = target: AgSla1-D3
# How it was run: as §1
# CaAbp1-D1 = target: CaAbp1-D1
# How it was run: as §1
# CaAbp1-D2 = target: CaAbp1-D2
# How it was run: as §1
# CaBbc1 = target: CaBbc1
# How it was run: as §1
# CaBem1-D1 = target: CaBem1-D1
# How it was run: as §1
# CaBzz1-D1 = target: CaBzz1-D1
# How it was run: as §1
# CaBzz1-D2 = target: CaBzz1-D2
# How it was run: as §1
# CaCyk3 = target: CaCyk3
# How it was run: as §1
# CaFus1 = target: CaFus1
# How it was run: as §1
# CaHof1 = target: CaHof1
# How it was run: as §1
# CaHse1 = target: CaHse1
# How it was run: as §1
# CaLsb1 = target: CaLsb1
# How it was run: as §1
# CaLsb4 = target: CaLsb4
# How it was run: as §1
# CaMyo5 = target: CaMyo5
# How it was run: as §1
binder,measurement,setting,value
VGFRLALKFPSRITG,SPOT peptide array binding signal intensity,CaNbp2,2320
same,SPOT peptide array binding signal intensity,CaRvs167,703
same,SPOT peptide array binding signal intensity,CaRvs167-3,2360
same,SPOT peptide array binding signal intensity,CaSho1,3450
same,SPOT peptide array binding signal intensity,CaSla1-D1-D2,108
same,SPOT peptide array binding signal intensity,CaSla1-D3,782
same,SPOT peptide array binding signal intensity,ScAbp1,137
same,SPOT peptide array binding signal intensity,ScBbc1,11.5
same,SPOT peptide array binding signal intensity,ScBem1-D1,60
same,SPOT peptide array binding signal intensity,ScBzz1-D1,188
same,SPOT peptide array binding signal intensity,ScBzz1-D2,649
same,SPOT peptide array binding signal intensity,ScCyk3,137
same,SPOT peptide array binding signal intensity,ScFus1,3260
same,SPOT peptide array binding signal intensity,ScHof1,7.5
same,SPOT peptide array binding signal intensity,ScHse1,3980
same,SPOT peptide array binding signal intensity,ScLsb1,12
same,SPOT peptide array binding signal intensity,ScLsb2,38
same,SPOT peptide array binding signal intensity,ScLsb3,1230
same,SPOT peptide array binding signal intensity,ScLsb4,152
same,SPOT peptide array binding signal intensity,ScMyo3,8.5
same,SPOT peptide array binding signal intensity,ScMyo5,26.5
same,SPOT peptide array binding signal intensity,ScNbp2,1400
same,SPOT peptide array binding signal intensity,ScPex13,67.8
same,SPOT peptide array binding signal intensity,ScRvs167,180
same,SPOT peptide array binding signal intensity,ScSho1,3930
same,SPOT peptide array binding signal intensity,ScSla1-D1-D2,561
same,SPOT peptide array binding signal intensity,ScSla1-D3,246
same,SPOT peptide array binding signal intensity,SpAbp1-D1,658
same,SPOT peptide array binding signal intensity,SpBbc1,97.5
same,SPOT peptide array binding signal intensity,SpBzz1-D1,1110
same,SPOT peptide array binding signal intensity,SpBzz1-D2,111
same,SPOT peptide array binding signal intensity,SpCyk3,75
same,SPOT peptide array binding signal intensity,SpHof1,620
same,SPOT peptide array binding signal intensity,SpHof1-2,179
same,SPOT peptide array binding signal intensity,SpHof1-3,2110
same,SPOT peptide array binding signal intensity,SpHse1,1790
same,SPOT peptide array binding signal intensity,SpLsb1,40.5
same,SPOT peptide array binding signal intensity,SpLsb4,913
same,SPOT peptide array binding signal intensity,SpMyo1,41
same,SPOT peptide array binding signal intensity,SpNbp2,2320
same,SPOT peptide array binding signal intensity,SpPex13,578
same,SPOT peptide array binding signal intensity,SpRvs167,161
same,SPOT peptide array binding signal intensity,SpSla1-D1-D2,17
same,SPOT peptide array binding signal intensity,SpSla1-D3,260
RFKRHRLEFPFNESE,SPOT peptide array binding signal intensity,AgAbp1,154
same,SPOT peptide array binding signal intensity,AgBbc1,38.5
same,SPOT peptide array binding signal intensity,AgBem1-D1,120
same,SPOT peptide array binding signal intensity,AgBzz1-D1,58
same,SPOT peptide array binding signal intensity,AgBzz1-D2,71
same,SPOT peptide array binding signal intensity,AgCyk3,≤ 0
same,SPOT peptide array binding signal intensity,AgFus1,378
same,SPOT peptide array binding signal intensity,AgHof1,28
same,SPOT peptide array binding signal intensity,AgHse1,929
same,SPOT peptide array binding signal intensity,AgLsb1,1.5
same,SPOT peptide array binding signal intensity,AgLsb4,78
same,SPOT peptide array binding signal intensity,AgMyo5,0.75
same,SPOT peptide array binding signal intensity,AgNbp2,37
same,SPOT peptide array binding signal intensity,AgRvs167,5.33
same,SPOT peptide array binding signal intensity,AgSho1,46
same,SPOT peptide array binding signal intensity,AgSla1-D1-D2,98
same,SPOT peptide array binding signal intensity,AgSla1-D3,8
same,SPOT peptide array binding signal intensity,CaAbp1-D1,759
same,SPOT peptide array binding signal intensity,CaAbp1-D2,598
same,SPOT peptide array binding signal intensity,CaBbc1,107
same,SPOT peptide array binding signal intensity,CaBem1-D1,164
same,SPOT peptide array binding signal intensity,CaBzz1-D1,34.5
same,SPOT peptide array binding signal intensity,CaBzz1-D2,34.8
same,SPOT peptide array binding signal intensity,CaCyk3,3
same,SPOT peptide array binding signal intensity,CaFus1,608
same,SPOT peptide array binding signal intensity,CaHof1,1.5
same,SPOT peptide array binding signal intensity,CaHse1,16
same,SPOT peptide array binding signal intensity,CaLsb1,≤ 0
same,SPOT peptide array binding signal intensity,CaLsb4,31
same,SPOT peptide array binding signal intensity,CaMyo5,13.2
same,SPOT peptide array binding signal intensity,CaNbp2,342
same,SPOT peptide array binding signal intensity,CaRvs167,25.7
same,SPOT peptide array binding signal intensity,CaRvs167-3,211
same,SPOT peptide array binding signal intensity,CaSho1,939
same,SPOT peptide array binding signal intensity,CaSla1-D1-D2,7
same,SPOT peptide array binding signal intensity,CaSla1-D3,4
same,SPOT peptide array binding signal intensity,ScAbp1,236
same,SPOT peptide array binding signal intensity,ScBbc1,11.5
same,SPOT peptide array binding signal intensity,ScBem1-D1,52
same,SPOT peptide array binding signal intensity,ScBzz1-D1,12
same,SPOT peptide array binding signal intensity,ScBzz1-D2,1
same,SPOT peptide array binding signal intensity,ScCyk3,112
same,SPOT peptide array binding signal intensity,ScFus1,286
same,SPOT peptide array binding signal intensity,ScHof1,5.25
same,SPOT peptide array binding signal intensity,ScHse1,1570
same,SPOT peptide array binding signal intensity,ScLsb1,36.2
same,SPOT peptide array binding signal intensity,ScLsb2,3
same,SPOT peptide array binding signal intensity,ScLsb3,80
same,SPOT peptide array binding signal intensity,ScLsb4,≤ 0
same,SPOT peptide array binding signal intensity,ScMyo3,≤ 0
same,SPOT peptide array binding signal intensity,ScMyo5,3.5
same,SPOT peptide array binding signal intensity,ScNbp2,154
same,SPOT peptide array binding signal intensity,ScPex13,≤ 0
same,SPOT peptide array binding signal intensity,ScRvs167,25.3
same,SPOT peptide array binding signal intensity,ScSho1,756
same,SPOT peptide array binding signal intensity,ScSla1-D1-D2,358
same,SPOT peptide array binding signal intensity,ScSla1-D3,11.8
same,SPOT peptide array binding signal intensity,SpAbp1-D1,419
same,SPOT peptide array binding signal intensity,SpBbc1,2.5
same,SPOT peptide array binding signal intensity,SpBzz1-D1,127
